Experimental data from ChEMBL document CHEMBL4513146, “CO-ADD screening of Karazin Kharkiv National University (Ukraine) compounds”.
Results with a measured potency or affinity are listed apart.

Legend:
[1] = test system: Klebsiella pneumoniae; conditions: Concentration 32 ug.mL-1;; ASSAY_TEST Inhibition of Bacterial Growth; detection method Absorption (OD600); MEDIA CAMHB; plate type 384well; NBS; CORNING #3640; time 18 hr
[2] = test system: Candida albicans; conditions: Concentration 32 ug.mL-1; ASSAY_TEST Inhibition of Fungal Growth; detection method Absorption (OD530)
[3] = test system: Cryptococcus neoformans; conditions: Concentration 32 ug.mL-1; ASSAY_TEST Inhibition of Fungal Growth; detection method Resazurin; Absorption (OD600-OD570); plate type 384well; NBS; CORNING #3640

Structure (SMILES) | Inhibition [1] [%] | Inhibition [2] [%] | Inhibition [3] [%]
Cc1ccc(-c2ccc3nnc(CCC(=O)N4CCN(C(=O)c5ccco5)CC4)n3n2)cc1C | 19.25 | 2.04 | -14.25
CCOC(=O)c1ccc(NC(=O)Cn2nc3c(SC4CCCCC4)nccn3c2=O)cc1 | 11.88 | -1.98 | -30.92
COc1cccc(-n2ccn3c(SCc4cc(C)ccc4C)nnc3c2=O)c1 | 8.78 | 2.61 | -5.92
Cc1ccc(N(Cc2ccccc2F)S(=O)(=O)c2ccc3nncn3c2)cc1 | -0.06 | 0.13 | -11.13
COc1ccc(-c2cc3c4nnc(CCC(=O)N5CCN(c6ccccc6F)CC5)n4ccn3n2)cc1 | 15.22 | 2.19 | -8.32
COC(=O)c1ccc(NC(=O)Cn2nc3c(N4CCOCC4)nccn3c2=O)cc1 | 12.49 | 2.39 | -14.01
COc1ccc(NC(=O)Cn2nc3ccc(SC(C)(C)C)nn3c2=O)cc1Cl | 12.99 | 3.69 | -9.98
Cc1ccc(NC(=O)Cn2nc3ccc(SC(C)C)nn3c2=O)c(Cl)c1 | 9.56 | 10.62 | -1.74
Cc1ccc(F)cc1NC(=O)CSc1nc2ccccc2n2c(C(C)C)nnc12 | 9.62 | 0.82 | -18.14
CC(C)c1ccc(NC(=O)Cn2nc3c(N4CCCC4)nccn3c2=O)cc1 | 11.79 | 2.06 | -12.68
COc1ccc(NC(=O)Cn2nc3c(SC4CCCCC4)nccn3c2=O)cc1OC | 12.09 | -2.05 | -22.51
O=C(Cn1nc2ccc(-c3ccccc3)nn2c1=O)Nc1ccc(F)cc1 | 7.53 | 0.88 | -10.36
CC(C)c1ccc(NC(=O)Cn2nc3c(N4CCCCC4)nccn3c2=O)cc1 | 10.38 | 4.27 | -12.25
CCc1ccc(NC(=O)Cn2nc3c4cc(-c5ccc(C)c(C)c5)nn4ccn3c2=O)cc1 | 5.45 | 21.77 | -12.06
Cc1cccc(C)c1NC(=O)Cn1nc2c3cc(-c4ccc(Cl)cc4)nn3ccn2c1=O | 6.6 | -0.5 | -16.41
O=C(Cn1nc2c(SCc3ccccc3)nccn2c1=O)NCc1ccccc1 | -8.41 | 20.32 | -13.69
O=C(Cn1nc2ccc(Sc3ccccc3)nn2c1=O)Nc1ccc(F)c(Cl)c1 | 8.09 | 1.47 | -7.06
CCOc1ccc(-n2ccn3c(SCC(=O)Nc4ccc(F)cc4F)nnc3c2=O)cc1 | 15.47 | 3.41 | -5.09
CSc1cccc(NC(=O)Cn2nc3c(Oc4cc(C)cc(C)c4)nccn3c2=O)c1 | 7.88 | 2.48 | -9.76
Cc1ccc(-n2ccn3c(=O)n(Cc4ccc(Cl)cc4)nc3c2=O)cc1C | 1.49 | 0.66 | -5.42
CCc1nnc2c(=O)n(CC(=O)Nc3cccc(C#N)c3)c3ccccc3n12 | 9.63 | 5.47 | -28.04

Structure (SMILES) | Inhibition [1] [%] | Inhibition [2] [%] | Inhibition [3] [%]
COCCCNC(=O)CSc1nnc2c(=O)n(Cc3ccccc3)ccn12 | 17 | 2.41 | -23.49
Cc1cc(C)cc(N(Cc2cc(C)ccc2C)S(=O)(=O)c2cccn3c(C)nnc23)c1 | 4.69 | 1.02 | -8.76
CCOc1ccc(-n2ccn3c(SCC(=O)Nc4cc(OC)cc(OC)c4)nnc3c2=O)cc1 | 3.96 | 2.98 | -7.81
COc1ccc(-c2cc3c4nn(CC(=O)Nc5ccc(C)c(F)c5)c(=O)n4ccn3n2)cc1 | 3.92 | 28.75 | -7.43
CCc1nnc2c(SCC(=O)Nc3cccc(OC)c3)nc3ccccc3n12 | 3.16 | 3.37 | -8.02
COc1ccc(Cl)cc1NC(=O)CSc1nc2ccccc2n2cnnc12 | 13.26 | 6.06 | -17.53
CSc1cccc(NC(=O)Cn2nc3ccc(-c4ccc(C)c(C)c4)nn3c2=O)c1 | -6.08 | 28.21 | -10.99
COc1ccc(NC(=O)Cn2nc3c4cc(-c5ccc(OC)cc5)nn4ccn3c2=O)cc1 | 12.45 | 2.73 | -13.09
CCc1ccc(N(Cc2ccccc2C)S(=O)(=O)c2cccn3c(CC)nnc23)cc1 | 6.17 | 4.38 | -7.67
Cc1ccc(NC(=O)Cn2nc3c4c5c(sc4ncn3c2=O)CCCC5)c(Cl)c1 | 3.19 | 9.32 | -16.36
N#Cc1ccccc1NC(=O)Cn1nc2c(Oc3ccccc3)nccn2c1=O | 2.81 | -0.12 | -5.65
Cc1nnc2ccc(S(=O)(=O)N(Cc3cccc(F)c3)c3cc(F)cc(F)c3)cn12 | 10.98 | -1.03 | -12.8
Cc1ccc(-c2cc3c4nnc(SCC(=O)Nc5cccc(Cl)c5C)n4ccn3n2)cc1 | -0.41 | 0.76 | -8.53
Cc1ccc(N(Cc2ccc(F)cc2)S(=O)(=O)c2ccc3nnc(C)n3c2)cc1 | 5.71 | 1.54 | -13.44
Cc1cccc(CN(c2cccc(F)c2)S(=O)(=O)c2ccc3nncn3c2)c1 | 14.36 | 3.33 | -4.78
COc1cc(NC(=O)Cn2nc3ccc(-c4ccc(C)c(C)c4)nn3c2=O)cc(OC)c1 | 2.14 | 14.91 | -15.3
COc1cccc(CN(c2ccccc2)S(=O)(=O)c2ccc3nncn3c2)c1 | 0.32 | 2.69 | -7.16
O=c1n(Cc2ccc(Cl)cc2)nc2ccc(-c3ccccc3)nn12 | 18.04 | 2.75 | -18.7
Cc1ccc(NC(=O)Cn2nc3c(Oc4ccccc4)nccn3c2=O)c(Cl)c1 | -7.35 | -1.78 | -4
O=C(CCc1nnc2c(N3CCCCC3)nc3ccccc3n12)NCc1ccc(Cl)cc1 | 14.26 | 2.29 | -23.16
O=C(Cn1nc2c(N3CCOCC3)nccn2c1=O)Nc1ccccc1Br | 13.49 | 4.41 | -7.57

Structure (SMILES) | Inhibition [1] [%] | Inhibition [2] [%] | Inhibition [3] [%]
Cc1ccc(NC(=O)Cn2nc3ccc(SCc4ccc(Cl)cc4)nn3c2=O)cc1C | 8.36 | 3.97 | -21.31
Cc1ccc(Oc2nc3ccccc3n3c(=O)n(CC(=O)Nc4ccc5c(c4)OCO5)nc23)cc1 | 4.57 | 10.98 | -25.85
Cc1cccc(NC(=O)c2ccc3nnc(SCC(=O)Nc4ccc(Br)cc4)n3c2)c1 | 7.72 | 7.81 | -6.93
COc1cccc(-n2ccn3c(SCC(=O)c4c(C)[nH]c5ccccc45)nnc3c2=O)c1 | 9.67 | 3.81 | -9.48
COc1ccc(NC(=O)CSc2nnc3c(=O)n(-c4ccccc4OC)ccn23)cc1Cl | 12.69 | 3.75 | -12.03
CCC(Sc1nnc2c(=O)n(-c3ccc(C)c(C)c3)ccn12)C(=O)Nc1cc(OC)ccc1OC (stereo not drawn) | 5.57 | 2.66 | -6.72
CC(C)Sc1ccc2nn(CC(=O)Nc3ccc(F)cc3Cl)c(=O)n2n1 | 6.92 | 3.44 | -6.24
COc1ccc(CNC(=O)Cn2nc3c(Sc4ccc(C)cc4C)nccn3c2=O)cc1 | 6.84 | -0.37 | -7.66
Cc1ccc(-c2ccc3nn(CC(=O)NC4CCCCC4)c(=O)n3n2)cc1C | 13.52 | 3.29 | -9.98
Cc1ccc(CNC(=O)Cn2nc3c(Sc4cccc(F)c4)nccn3c2=O)cc1 | -2.32 | 4.04 | -11.39
COc1cccc(Oc2nccn3c(=O)n(CC(=O)NCc4ccccc4Cl)nc23)c1 | 18.21 | -2.46 | -9.66
N#Cc1ccc(NC(=O)Cn2nc3c(SC4CCCCC4)nccn3c2=O)cc1 | 10.51 | 3.23 | -20.35
CCc1ccccc1NC(=O)Cn1nc2c(Sc3ccccc3CC)nccn2c1=O | 12.45 | 3.69 | -11.06
CCOc1ccc(-n2ccn3c(SCC(=O)c4cccc(Cl)c4)nnc3c2=O)cc1 | 10.21 | 2.76 | -7.79
CCc1nnc2c(SCC(=O)Nc3ccc(OC)c(Cl)c3)nc3ccccc3n12 | 11.84 | 5.38 | -21.55
COc1ccccc1Cn1c(=O)c2sccc2n2c(=O)n(CC(=O)c3ccc(C)cc3C)nc12 | 4.01 | 8 | -26.25
CCOc1ccccc1NC(=O)Cn1nc2c3c4c(sc3ncn2c1=O)CCCC4 | 2.08 | 2.9 | -12.75
CCc1ccc(N(Cc2ccc(OC)cc2)S(=O)(=O)c2cccn3c(C)nnc23)cc1 | 6.54 | 3.18 | -10.92
O=c1c2nn(Cc3ccccc3F)c(=O)n2ccn1-c1ccccc1 | 4.89 | 1.22 | -10.1
